Measurements as given in PubChem BioAssay (NCI).
About 83,000 compounds went through this panel and 20% of them were active in at least one assay; those are over-represented in the sample as a whole.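 In brief: 96-well plates, 48 h treatment, single concentration, percent growth endpoint.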 The source made the active and inactive calls. The calls were made as follows: active = growth percent below 10; inactive = the rest.

Assays:
Experiment in all cases: NCI-60 one-dose screen, 48 h (100 = growth as untreated, 0 = no growth, -100 = all killed)
Details in all cases: 10 µM unless noted
HCT-15 colon = test system: HCT-15 colon
SNB-75 CNS = test system: SNB-75 CNS
SNB-19 CNS = test system: SNB-19 CNS
U251 CNS = test system: U251 CNS
PC-3 prostate = test system: PC-3 prostate
UACC-62 melanoma = test system: UACC-62 melanoma
LOX IMVI melanoma = test system: LOX IMVI melanoma
SK-MEL-28 melanoma = test system: SK-MEL-28 melanoma
HT29 colon = test system: HT29 colon
SK-MEL-5 melanoma = test system: SK-MEL-5 melanoma

Measured: growth

COc1ccc(OC2=C(C#N)C(=N)N3c4ccccc4Sc4ccccc4C3N2)cc1 (configuration not stated)
inactive: HCT-15 colon 105% | SNB-75 CNS 69% | SNB-19 CNS 97.8% | U251 CNS 105% | PC-3 prostate 88.9% | UACC-62 melanoma 69.6% | LOX IMVI melanoma 87.4% | SK-MEL-28 melanoma 76.4%

O=C(Nc1ccccc1O)c1ccc(NS(=O)(=O)c2cccc3cccnc23)cc1
inactive: HCT-15 colon 63.9% | SNB-75 CNS 48.5% | SNB-19 CNS 67.9% | U251 CNS 46.5% | PC-3 prostate 59% | UACC-62 melanoma 23.1% | SK-MEL-28 melanoma 37.6%

O=C(c1ccc2ncc(-c3nc(NC4CC4)ncc3F)n2c1)N1CCOCC1
active: SNB-75 CNS -21.6% | SK-MEL-5 melanoma -51.8% | LOX IMVI melanoma -0.283%
inactive: HT29 colon 26.4% | SNB-19 CNS 45.8% | U251 CNS 28.6% | PC-3 prostate 52.6% | UACC-62 melanoma 16.9%

O=C(O)c1ccccc1Oc1cc(-c2ccco2)nc(OCCBr)n1
inactive: HCT-15 colon 104% | SNB-75 CNS 99.7% | SNB-19 CNS 98.6% | U251 CNS 98.3% | SK-MEL-5 melanoma 110% | UACC-62 melanoma 94.9% | LOX IMVI melanoma 107% | SK-MEL-28 melanoma 119%

COC(=O)/C=C1/CCC2C3CCC4=CC(=O)C(Br)CC4(C)C3C(=O)CC12C (configuration not stated)
inactive: HCT-15 colon 66.6% | SNB-75 CNS 70.8% | SNB-19 CNS 78.9% | PC-3 prostate 53.5% | SK-MEL-5 melanoma 57.4% | UACC-62 melanoma 73.5% | LOX IMVI melanoma 38.2%

O=C1CC2c3cc(-c4cc5ccccc5o4)ccc3CCN2C(=O)N1c1ccccc1 (configuration not stated)
inactive: HCT-15 colon 54.6% | SNB-75 CNS 73.8% | SNB-19 CNS 89.6% | PC-3 prostate 51.9% | SK-MEL-5 melanoma 82.7% | LOX IMVI melanoma 94.4% | SK-MEL-28 melanoma 99.8%

NC(=O)c1cc(Cl)ccc1NC(=O)COc1ccccc1
inactive: HCT-15 colon 33.3% | SNB-75 CNS 36.5% | SNB-19 CNS 64.7% | U251 CNS 39.7% | PC-3 prostate 47.3% | UACC-62 melanoma 56.7% | LOX IMVI melanoma 59.4% | SK-MEL-28 melanoma 69.3%

CC(=O)c1cc(C)c(OC(=O)c2ccccc2)c(C)c1
inactive: HCT-15 colon 92.2% | SNB-75 CNS 82.6% | SNB-19 CNS 103% | PC-3 prostate 89.9% | SK-MEL-5 melanoma 88.9% | UACC-62 melanoma 90.7% | LOX IMVI melanoma 90.2% | SK-MEL-28 melanoma 117%

CCOc1ccc(-c2cnnn2-c2nonc2-n2cccc2)cc1
inactive: HCT-15 colon 22.6% | SNB-19 CNS 37% | U251 CNS 17.6% | PC-3 prostate 30.4% | UACC-62 melanoma 35.6% | LOX IMVI melanoma 33.1% | SK-MEL-28 melanoma 37.5%
active: SNB-75 CNS 5.23%

FC(F)(F)c1ccc2c(c1)n1cnnc1c1nncn21
inactive: HCT-15 colon 111% | SNB-75 CNS 103% | SNB-19 CNS 107% | PC-3 prostate 98.3% | SK-MEL-5 melanoma 98.7% | UACC-62 melanoma 110% | LOX IMVI melanoma 108% | SK-MEL-28 melanoma 115%

COc1ccc(S(=O)(=O)ON=C2C=C(C)C(=O)C(C)=C2)cc1
inactive: HT29 colon 93.3% | SNB-75 CNS 69.1% | SNB-19 CNS 113% | U251 CNS 94.4% | PC-3 prostate 86% | SK-MEL-5 melanoma 98.2% | UACC-62 melanoma 91.2% | LOX IMVI melanoma 62% | SK-MEL-28 melanoma 96.8%

COc1ccc(NC(=O)COc2ccccc2)c(C(N)=O)c1
active: U251 CNS 9.36%
inactive: HCT-15 colon 28.8% | SNB-75 CNS 11.5% | SNB-19 CNS 53.4% | PC-3 prostate 39.9% | UACC-62 melanoma 43% | SK-MEL-28 melanoma 62%

FC(F)(F)Oc1ccc2c(c1)C[C@H]1C[C@@H](c3ccoc3)N2O1
inactive: HT29 colon 99.9% | SNB-75 CNS 99.5% | SNB-19 CNS 105% | U251 CNS 94.5% | PC-3 prostate 92.8% | SK-MEL-5 melanoma 115% | UACC-62 melanoma 98.8% | LOX IMVI melanoma 91.8% | SK-MEL-28 melanoma 108%

O=c1[nH]c(=O)n(Cc2ccc(F)cc2)cc1F
inactive: HT29 colon 114% [50 µM] | SNB-75 CNS 104% [50 µM] | SNB-19 CNS 100% [50 µM] | U251 CNS 98.7% [50 µM] | PC-3 prostate 107% [50 µM] | SK-MEL-5 melanoma 104% [50 µM] | UACC-62 melanoma 101% [50 µM] | LOX IMVI melanoma 96.4% [50 µM] | SK-MEL-28 melanoma 109% [50 µM]

O=C(Nc1ccc(F)cc1)c1ccc(C(=O)Nc2ccc(F)cc2)cc1
inactive: HCT-15 colon 89.1% | SNB-75 CNS 84.1% | SNB-19 CNS 106% | PC-3 prostate 99.6% | SK-MEL-5 melanoma 99.9% | UACC-62 melanoma 107% | LOX IMVI melanoma 103% | SK-MEL-28 melanoma 98.6%

OC[C@@H](O)[C@@H](O)CO
inactive: HCT-15 colon 102% | SNB-75 CNS 100% | SNB-19 CNS 98.3% | U251 CNS 98.7% | PC-3 prostate 97.2% | UACC-62 melanoma 98.3% | LOX IMVI melanoma 91.3% | SK-MEL-28 melanoma 112%

Brc1ccc(Br)nn1
inactive: SNB-75 CNS 37.7% | SNB-19 CNS 17.7% | UACC-62 melanoma 31.9%
active: HT29 colon -37.2% | U251 CNS -67.5% | PC-3 prostate -36.8% | SK-MEL-5 melanoma 8.56% | LOX IMVI melanoma -93.7% | SK-MEL-28 melanoma -75.9%

CN(C)C(=S)SCN1C(=O)c2ccc([N+](=O)[O-])cc2S1(=O)=O
inactive: HCT-15 colon 95.2% | SNB-75 CNS 99.9% | SNB-19 CNS 94.3% | U251 CNS 93.5% | SK-MEL-5 melanoma 101% | UACC-62 melanoma 92.2% | LOX IMVI melanoma 92.9% | SK-MEL-28 melanoma 109%

COc1cc(-c2nc3ccccc3o2)cc(CN2CCN(c3ccccc3)CC2)c1O
inactive: HT29 colon 93.8% | SNB-75 CNS 65.7% | SNB-19 CNS 82.6% | U251 CNS 52.6% | PC-3 prostate 40.4% | SK-MEL-5 melanoma 31.7% | UACC-62 melanoma 34% | SK-MEL-28 melanoma 87.2%
active: LOX IMVI melanoma 8.05%

Clc1ccccc1Nc1ccc2nnc(-c3ccncc3)n2n1
inactive: HT29 colon 99.2% | SNB-75 CNS 96.2% | SNB-19 CNS 107% | U251 CNS 97.4% | PC-3 prostate 75.7% | SK-MEL-5 melanoma 97.9% | UACC-62 melanoma 98.4% | LOX IMVI melanoma 96.1% | SK-MEL-28 melanoma 122%

CCCCCCCC/C=C\CCCCCCCCOc1cccc(CC(=O)NCC[N+]2(C)CCCC2)c1
inactive: HCT-15 colon 98.7% | SNB-75 CNS 53.3% | SNB-19 CNS 62.6% | U251 CNS 53.5% | PC-3 prostate 36.3% | UACC-62 melanoma 71.7% | LOX IMVI melanoma 87% | SK-MEL-28 melanoma 98.6%

c1ccc2cc(Cn3c(-c4ccc5ccccc5c4)[n+](Cc4ccc5ccccc5c4)c4ccccc43)ccc2c1
active: HT29 colon -71.7% | SNB-75 CNS -69.5% | SNB-19 CNS -76.4% | U251 CNS -78.6% | PC-3 prostate -57.8% | SK-MEL-5 melanoma -97.2% | UACC-62 melanoma -87.8% | LOX IMVI melanoma -98.8% | SK-MEL-28 melanoma -55.3%

COc1cc2nc(SCc3cc(OC)c(OC)c(OC)c3)n(-c3ccccc3OC)c(=O)c2cc1OC
inactive: HCT-15 colon 75.4% | U251 CNS 86.8% | PC-3 prostate 61.1% | UACC-62 melanoma 72.5% | LOX IMVI melanoma 77.3% | SK-MEL-28 melanoma 78.9%

Cc1ccc(S(=O)(=O)N2CCc3ccc(O)c4c3C2Cc2ccc3c(c2-4)OCO3)cc1 (configuration not stated)
inactive: HCT-15 colon 30.6% | SNB-19 CNS 52.3% | U251 CNS 12.7% | PC-3 prostate 26.8% | SK-MEL-5 melanoma 25.9% | LOX IMVI melanoma 35.6%
active: SNB-75 CNS 5.09%

CC(C)(C)[Si](C)(C)OC1[C@@H](COC(N)=O)O[C@@H](n2cnc3c(N)ncnc32)[C@H]1O[Si](C)(C)C(C)(C)C (some centres not stated)
inactive: HCT-15 colon 88% | SNB-75 CNS 99.4% | U251 CNS 82.7% | PC-3 prostate 18.4% | SK-MEL-5 melanoma 96.9% | UACC-62 melanoma 85.5% | LOX IMVI melanoma 98.2% | SK-MEL-28 melanoma 98.3%

Cc1ccccc1-c1cc(-c2ccc(Br)s2)[nH]c(=O)c1C#N
inactive: HCT-15 colon 98.7% | SNB-19 CNS 103% | U251 CNS 106% | PC-3 prostate 98.9% | SK-MEL-5 melanoma 93.1% | UACC-62 melanoma 92.3% | LOX IMVI melanoma 94.2% | SK-MEL-28 melanoma 108%

O=C1C(Cl)=C(NCCCN2CCOCC2)C(=O)c2ccccc21
inactive: HT29 colon 93.7% | SNB-75 CNS 78.3% | SNB-19 CNS 91.5% | U251 CNS 98.3% | PC-3 prostate 79.6% | SK-MEL-5 melanoma 67.5% | UACC-62 melanoma 94.8% | LOX IMVI melanoma 54.2% | SK-MEL-28 melanoma 104%

O=[N+]([O-])c1ccc(C=C2C(Cl)=C(Cl)C(Cl)=C2Cl)cc1
inactive: HT29 colon 30.9% | SNB-75 CNS 81.5% | SNB-19 CNS 80.6% | U251 CNS 20.1% | PC-3 prostate 58.5% | SK-MEL-5 melanoma 121% | UACC-62 melanoma 71.7%

COc1cc(CNCCCN2C(=O)c3ccc4c5c(ccc(c35)C2=O)C(=O)N(CCCNCc2cc(OC)c(OC)c(OC)c2)C4=O)cc(OC)c1OC
active: HCT-15 colon -29.4% | SNB-75 CNS -97.2% | SNB-19 CNS -92.3% | U251 CNS -74.5% | PC-3 prostate -54.8% | UACC-62 melanoma -90.2% | LOX IMVI melanoma -85.6% | SK-MEL-28 melanoma -91.7%
